Binding signal data for 1 sequence are collected here from publication PMC7862700, “An all-to-all approach to the identification of sequence-specific readers for epigenetic DNA modifications on cytosine”.

What all share (assay): DAPPL (digital affinity profiling via proximity ligation, sequencing); 10 mM Tris-HCl pH 7.5, 50 mM NaCl, 1 mM DTT, 4% glycerol, room temperature, 30 min; GST-TFs on glutathione beads, 16-mer random dsDNA library, 0.1% formaldehyde crosslink after washing; high values mean tight binding
What all share (conditions): protein: recombinant; tags: N-terminal GST; dsDNA, one strand shown

One assay addresses T1, FLI1 (Homo sapiens, UniProt Q01543 1-452).
T1 sequence: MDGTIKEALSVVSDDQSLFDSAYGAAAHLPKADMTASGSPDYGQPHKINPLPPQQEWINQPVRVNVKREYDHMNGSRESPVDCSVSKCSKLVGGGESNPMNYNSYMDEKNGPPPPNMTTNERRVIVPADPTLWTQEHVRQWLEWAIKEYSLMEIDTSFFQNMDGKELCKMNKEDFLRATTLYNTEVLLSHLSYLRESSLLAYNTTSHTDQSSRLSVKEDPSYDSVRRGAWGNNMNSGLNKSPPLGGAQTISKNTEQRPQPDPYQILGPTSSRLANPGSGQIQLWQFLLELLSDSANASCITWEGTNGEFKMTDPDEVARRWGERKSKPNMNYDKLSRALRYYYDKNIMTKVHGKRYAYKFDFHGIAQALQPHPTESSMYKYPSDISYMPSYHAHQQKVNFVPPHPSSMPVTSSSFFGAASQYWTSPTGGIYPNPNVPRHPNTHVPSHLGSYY
In a few lines:
(§1)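 Beads coated with glutathione captured GST-fused human transcription factors that had been expressed in yeast, and the factors were then given DNA barcodes and pooled with a tag-only sample. The pools were incubated with 200 nmole of a random double-stranded 16-mer DNA library in Tris/NaCl/DTT/glycerol buffer for 30 min at room temperature, washed, crosslinked with 0.1% formaldehyde and proximity-ligated with BsaI/T4 ligase at 37 °C for 1 h. PCR amplification and Illumina NextSeq500 sequencing came last. Binding signal is each hexamer's read frequency for a factor divided by its frequency for the tag-only sample.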

Another assay addresses T2, GABPA (Homo sapiens, UniProt Q06546 1-454).
T2 sequence: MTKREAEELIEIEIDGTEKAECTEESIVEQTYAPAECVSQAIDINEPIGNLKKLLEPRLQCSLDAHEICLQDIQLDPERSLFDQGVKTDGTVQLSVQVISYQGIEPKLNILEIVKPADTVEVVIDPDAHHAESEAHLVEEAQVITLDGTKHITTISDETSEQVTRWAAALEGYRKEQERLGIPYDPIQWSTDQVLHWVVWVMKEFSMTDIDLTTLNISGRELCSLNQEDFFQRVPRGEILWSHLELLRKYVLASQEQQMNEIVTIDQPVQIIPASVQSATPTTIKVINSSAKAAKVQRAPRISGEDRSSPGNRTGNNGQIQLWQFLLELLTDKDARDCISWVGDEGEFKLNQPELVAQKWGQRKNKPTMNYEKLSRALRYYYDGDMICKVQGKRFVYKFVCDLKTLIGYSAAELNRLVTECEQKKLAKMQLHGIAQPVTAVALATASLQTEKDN
In a few lines: as §1

In a further assay the target is T3, ERG (Homo sapiens, UniProt P11308 1-479).
T3 sequence: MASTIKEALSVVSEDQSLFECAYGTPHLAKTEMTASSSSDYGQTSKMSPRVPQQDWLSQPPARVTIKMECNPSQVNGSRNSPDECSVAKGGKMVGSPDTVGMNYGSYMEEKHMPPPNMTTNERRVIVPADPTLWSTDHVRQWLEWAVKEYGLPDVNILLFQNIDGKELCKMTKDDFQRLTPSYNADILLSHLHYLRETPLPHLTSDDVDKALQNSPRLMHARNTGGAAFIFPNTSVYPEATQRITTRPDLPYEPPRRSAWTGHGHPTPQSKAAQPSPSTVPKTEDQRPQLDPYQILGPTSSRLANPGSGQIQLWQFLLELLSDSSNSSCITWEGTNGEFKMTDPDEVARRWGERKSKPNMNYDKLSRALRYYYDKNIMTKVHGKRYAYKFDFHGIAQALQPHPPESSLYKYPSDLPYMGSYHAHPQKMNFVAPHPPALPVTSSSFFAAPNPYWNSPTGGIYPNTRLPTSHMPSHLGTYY
In a few lines: as §1

A further assay deals with ELF1 (Homo sapiens, UniProt P32519 1-619). The gist of the method: as §1
Chain of ELF1 (P32519 whole entry): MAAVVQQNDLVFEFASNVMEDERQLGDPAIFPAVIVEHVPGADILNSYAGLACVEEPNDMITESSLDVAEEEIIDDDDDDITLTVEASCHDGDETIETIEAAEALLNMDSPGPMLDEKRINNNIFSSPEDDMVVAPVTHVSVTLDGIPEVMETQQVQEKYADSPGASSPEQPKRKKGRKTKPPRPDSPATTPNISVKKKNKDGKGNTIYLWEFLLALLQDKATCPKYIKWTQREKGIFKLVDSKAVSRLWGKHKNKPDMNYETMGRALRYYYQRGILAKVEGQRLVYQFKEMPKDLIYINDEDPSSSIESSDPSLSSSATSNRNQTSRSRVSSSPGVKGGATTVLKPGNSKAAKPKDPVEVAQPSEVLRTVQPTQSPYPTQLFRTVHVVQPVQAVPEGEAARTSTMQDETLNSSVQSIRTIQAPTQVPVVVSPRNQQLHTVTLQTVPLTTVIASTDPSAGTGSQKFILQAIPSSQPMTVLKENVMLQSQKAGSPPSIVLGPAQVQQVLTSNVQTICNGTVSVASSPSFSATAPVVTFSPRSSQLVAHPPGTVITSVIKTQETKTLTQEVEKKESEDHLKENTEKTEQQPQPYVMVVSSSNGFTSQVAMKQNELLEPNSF
Another assay deals with T4, EHF (Homo sapiens, UniProt Q9NZC4 1-300).
T4 sequence: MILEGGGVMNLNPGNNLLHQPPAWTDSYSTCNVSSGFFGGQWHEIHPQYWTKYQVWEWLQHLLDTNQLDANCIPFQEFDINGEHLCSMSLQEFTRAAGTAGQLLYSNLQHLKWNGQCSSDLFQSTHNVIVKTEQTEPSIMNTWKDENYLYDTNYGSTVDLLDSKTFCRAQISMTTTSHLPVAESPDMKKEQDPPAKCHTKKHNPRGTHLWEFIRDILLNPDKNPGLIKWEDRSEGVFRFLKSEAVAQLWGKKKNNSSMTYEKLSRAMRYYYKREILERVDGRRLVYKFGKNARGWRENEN
In a few lines:
as §1

The next assay addresses SPI1 (Homo sapiens, UniProt P17947 1-270). In a few lines:
as §1

A further assay concerns the target SPIB (Homo sapiens, UniProt Q01892 1-262). In a few lines: as §1
A further assay has as its target ETV5 (Homo sapiens, UniProt P41161 1-510). In a few lines:
as §1

Another assay has as its target T5, SPIC (Homo sapiens, UniProt Q8N5J4 1-248).
T5 sequence: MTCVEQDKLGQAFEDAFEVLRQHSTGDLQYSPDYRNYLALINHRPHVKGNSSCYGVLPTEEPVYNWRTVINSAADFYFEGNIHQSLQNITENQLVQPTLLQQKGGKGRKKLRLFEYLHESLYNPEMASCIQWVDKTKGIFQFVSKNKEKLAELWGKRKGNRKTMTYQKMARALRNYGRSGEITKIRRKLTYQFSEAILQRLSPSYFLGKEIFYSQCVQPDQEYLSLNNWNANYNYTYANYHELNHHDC
The gist of the method:
as §1

The next assay deals with ELF4 (Homo sapiens, UniProt Q99607 1-663). In a few lines: as §1
Chain of ELF4 (Q99607 whole entry): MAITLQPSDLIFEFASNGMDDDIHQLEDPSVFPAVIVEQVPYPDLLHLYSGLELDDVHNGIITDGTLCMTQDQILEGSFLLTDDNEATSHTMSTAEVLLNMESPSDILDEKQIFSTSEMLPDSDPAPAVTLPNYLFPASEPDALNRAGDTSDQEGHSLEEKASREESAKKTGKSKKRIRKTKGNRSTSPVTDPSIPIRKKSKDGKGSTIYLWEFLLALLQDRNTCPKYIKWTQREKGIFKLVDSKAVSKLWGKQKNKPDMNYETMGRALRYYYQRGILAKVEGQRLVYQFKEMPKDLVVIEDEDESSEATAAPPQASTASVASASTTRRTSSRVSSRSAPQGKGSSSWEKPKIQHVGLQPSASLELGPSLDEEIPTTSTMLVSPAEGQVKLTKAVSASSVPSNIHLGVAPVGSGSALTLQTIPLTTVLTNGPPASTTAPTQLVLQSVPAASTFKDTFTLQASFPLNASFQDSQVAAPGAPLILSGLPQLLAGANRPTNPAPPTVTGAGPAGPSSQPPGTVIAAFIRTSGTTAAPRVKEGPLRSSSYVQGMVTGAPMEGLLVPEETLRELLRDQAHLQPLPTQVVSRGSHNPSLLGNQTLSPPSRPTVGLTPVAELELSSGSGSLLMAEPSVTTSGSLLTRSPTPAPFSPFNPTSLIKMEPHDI
A further assay has as its target ETV1 (Homo sapiens, UniProt P50549 1-477). The gist of the method: as §1
The next assay addresses T6, ERF (Homo sapiens, UniProt P50548 1-548).
T6 sequence: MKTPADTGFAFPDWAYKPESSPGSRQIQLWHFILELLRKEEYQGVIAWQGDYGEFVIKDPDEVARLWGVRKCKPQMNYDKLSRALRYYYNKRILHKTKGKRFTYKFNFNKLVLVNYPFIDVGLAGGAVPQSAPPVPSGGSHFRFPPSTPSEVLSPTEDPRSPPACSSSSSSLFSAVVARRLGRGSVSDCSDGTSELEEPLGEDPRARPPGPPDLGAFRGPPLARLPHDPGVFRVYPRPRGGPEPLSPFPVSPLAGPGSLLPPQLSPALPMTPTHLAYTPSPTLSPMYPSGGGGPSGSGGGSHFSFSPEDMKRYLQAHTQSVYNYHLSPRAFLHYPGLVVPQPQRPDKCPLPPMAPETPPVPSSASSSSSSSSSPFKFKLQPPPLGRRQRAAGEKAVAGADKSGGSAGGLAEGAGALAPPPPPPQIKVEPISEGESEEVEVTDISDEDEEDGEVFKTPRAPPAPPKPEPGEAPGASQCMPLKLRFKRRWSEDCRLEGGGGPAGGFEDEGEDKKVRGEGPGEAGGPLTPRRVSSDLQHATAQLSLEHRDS
The gist of the method: as §1

A further assay deals with T7, ETV3L (Homo sapiens, UniProt Q6ZN32 1-361).
T7 sequence: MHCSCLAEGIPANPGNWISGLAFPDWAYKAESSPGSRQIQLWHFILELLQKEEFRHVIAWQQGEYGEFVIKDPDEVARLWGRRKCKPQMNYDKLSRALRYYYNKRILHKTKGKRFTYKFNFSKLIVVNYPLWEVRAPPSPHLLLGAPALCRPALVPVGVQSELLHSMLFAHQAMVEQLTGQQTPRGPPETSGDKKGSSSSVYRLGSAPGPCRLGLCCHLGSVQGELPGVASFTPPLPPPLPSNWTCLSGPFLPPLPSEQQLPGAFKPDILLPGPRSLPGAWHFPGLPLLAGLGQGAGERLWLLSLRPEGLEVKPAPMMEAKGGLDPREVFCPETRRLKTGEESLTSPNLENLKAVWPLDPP
In a few lines:
as §1

Another assay has as its target T8, ETS2 (Homo sapiens, UniProt P15036 1-469).
T8 sequence: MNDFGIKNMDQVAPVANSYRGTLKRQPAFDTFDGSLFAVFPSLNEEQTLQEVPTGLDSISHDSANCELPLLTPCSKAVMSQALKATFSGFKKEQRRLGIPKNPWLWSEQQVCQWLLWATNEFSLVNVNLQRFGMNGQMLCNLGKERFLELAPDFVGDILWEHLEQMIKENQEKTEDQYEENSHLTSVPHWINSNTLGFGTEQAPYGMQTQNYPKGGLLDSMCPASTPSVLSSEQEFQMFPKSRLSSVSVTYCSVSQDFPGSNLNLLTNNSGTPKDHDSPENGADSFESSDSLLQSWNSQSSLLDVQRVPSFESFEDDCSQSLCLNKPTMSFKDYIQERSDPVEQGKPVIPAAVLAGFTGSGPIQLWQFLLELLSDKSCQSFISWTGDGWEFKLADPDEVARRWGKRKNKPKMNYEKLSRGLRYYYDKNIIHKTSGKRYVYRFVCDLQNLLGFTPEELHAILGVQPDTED
In a few lines:
as §1

The target in another assay is T9, ELF5 (Homo sapiens, UniProt Q9UKW6-2 1-255).
T9 sequence: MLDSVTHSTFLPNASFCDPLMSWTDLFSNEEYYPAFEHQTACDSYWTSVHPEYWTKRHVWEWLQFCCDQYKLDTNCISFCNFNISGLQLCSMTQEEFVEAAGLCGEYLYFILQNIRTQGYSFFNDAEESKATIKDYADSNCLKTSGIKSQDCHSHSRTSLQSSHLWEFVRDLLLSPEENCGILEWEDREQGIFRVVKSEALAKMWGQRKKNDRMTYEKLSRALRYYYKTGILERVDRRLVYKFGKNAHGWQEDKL
The gist of the method:
as §1

Chain of ETV1 (P50549 whole entry): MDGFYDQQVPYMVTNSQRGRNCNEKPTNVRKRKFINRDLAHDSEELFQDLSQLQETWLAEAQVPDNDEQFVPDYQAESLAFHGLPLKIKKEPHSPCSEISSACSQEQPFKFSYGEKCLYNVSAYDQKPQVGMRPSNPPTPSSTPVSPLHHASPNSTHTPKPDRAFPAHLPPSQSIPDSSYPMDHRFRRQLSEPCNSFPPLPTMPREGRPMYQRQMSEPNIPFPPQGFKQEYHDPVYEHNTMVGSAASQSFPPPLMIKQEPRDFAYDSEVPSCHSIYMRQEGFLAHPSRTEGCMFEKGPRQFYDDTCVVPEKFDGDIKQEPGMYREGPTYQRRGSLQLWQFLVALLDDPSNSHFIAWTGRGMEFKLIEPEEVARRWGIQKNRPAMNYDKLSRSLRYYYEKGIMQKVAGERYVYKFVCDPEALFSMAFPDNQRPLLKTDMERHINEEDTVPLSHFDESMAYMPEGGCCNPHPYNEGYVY
Chain of SPIB (Q01892 whole entry): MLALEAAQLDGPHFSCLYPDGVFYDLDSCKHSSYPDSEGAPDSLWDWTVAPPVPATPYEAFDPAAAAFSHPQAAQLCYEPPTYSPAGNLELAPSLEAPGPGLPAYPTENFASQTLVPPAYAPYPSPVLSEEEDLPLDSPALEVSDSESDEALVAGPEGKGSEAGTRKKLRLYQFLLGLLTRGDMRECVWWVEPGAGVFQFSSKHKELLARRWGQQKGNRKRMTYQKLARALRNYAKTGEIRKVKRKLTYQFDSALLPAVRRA
Chain of ETV5 (P41161 whole entry): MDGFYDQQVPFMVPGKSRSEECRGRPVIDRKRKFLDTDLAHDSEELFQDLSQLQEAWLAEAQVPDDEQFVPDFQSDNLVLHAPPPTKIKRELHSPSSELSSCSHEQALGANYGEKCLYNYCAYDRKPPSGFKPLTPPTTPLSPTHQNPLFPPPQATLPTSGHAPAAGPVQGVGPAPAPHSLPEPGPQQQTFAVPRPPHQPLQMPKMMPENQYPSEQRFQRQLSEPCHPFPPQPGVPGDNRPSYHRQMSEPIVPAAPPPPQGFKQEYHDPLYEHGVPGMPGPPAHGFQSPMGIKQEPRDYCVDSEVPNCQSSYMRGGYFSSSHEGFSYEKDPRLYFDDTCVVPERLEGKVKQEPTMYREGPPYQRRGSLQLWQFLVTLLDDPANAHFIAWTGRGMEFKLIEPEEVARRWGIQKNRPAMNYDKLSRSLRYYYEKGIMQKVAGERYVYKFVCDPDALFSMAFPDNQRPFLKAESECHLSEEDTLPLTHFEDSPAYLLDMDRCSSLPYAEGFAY

Turning to TGTGGT, the binding signal was 1.08 fold enrichment (6-mer frequency, TF over GST control) with FLI1; 1.09 fold enrichment (6-mer frequency, TF over GST control) in the assay with GABPA; 1.07 fold enrichment (6-mer frequency, TF over GST control) with ERG; 1.01 fold enrichment (6-mer frequency, TF over GST control) with ELF1; 1.08 fold enrichment (6-mer frequency, TF over GST control) with EHF; 1.05 fold enrichment (6-mer frequency, TF over GST control) with SPI1. The binding signal with SPIB was 1.16 fold enrichment (6-mer frequency, TF over GST control); in the assay with ETV5 it was 1.04 fold enrichment (6-mer frequency, TF over GST control); with SPIC it was 1.02 fold enrichment (6-mer frequency, TF over GST control); with ELF4, 1.04 fold enrichment (6-mer frequency, TF over GST control); in the assay with ETV1, 1.01 fold enrichment (6-mer frequency, TF over GST control); in the assay with ERF, 1.06 fold enrichment (6-mer frequency, TF over GST control). Also, the binding signal in the assay with ETV3L was 1.04 fold enrichment (6-mer frequency, TF over GST control); with ETS2, 1.05 fold enrichment (6-mer frequency, TF over GST control); in the assay with ELF5, 1.03 fold enrichment (6-mer frequency, TF over GST control).
